GPR32 ag: activates human resolvin D1 receptor GPR32 | O75388 | CHO-K1 GPR32 beta-arrestin PathHunter luminescence, 90 min; zero percent set by DMSO-only wells | activation, % at 76.9 µM | 2.5% of 48,000 active | AID 1346428;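 active means activation of at least 60% and not above a set upper limit, about 1 call in 100 departs from these limits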; further: 0% is about no effect
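Step 1: seed CHO-K1 GPR32 beta-arrestin cells, 2,500/well, overnight at 37 °C. Step 2: add compounds, 90 min at 37 °C. Step 3: detection reagent, 1 h ambient, then luminescence.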
NTMT1 inhibitor: NTMT1 methyltransferase inhibition | Q9BV86 | NTMT1 MTase-Glo SAH luminescence, purified enzyme | Potency, µM (top dose mostly 114 µM), inactives show at the top dose activity change, negative = inhibition, actives largely listed as inhibitors | 2.5% of 59,000 active | AID 1645870;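 further: potency means the concentration at half of the fitted maximal effect; plate controls were DMSO vehicle for no effect and no enzyme for full effect; nearly all actives have a fitted effect of over 65% in size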
B2AR arrestin ag: agonists recruiting beta-arrestin to human beta2-adrenergic receptor; AID 1347077; HTLA Tango cells, beta-arrestin recruitment, luciferase luminescence, 18 h; 44,000 tested, under 10 active; P07550; Potency, µM (doses to about 46.1 µM), actives largely listed as activators;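 further: potency means the concentration at half of the fitted maximal effect; 0% = DMSO and full agonism = EC100 isoproterenol or metaproterenol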
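Luminescence read-out: arrestin recruitment to recombinant beta2-AR releases tTA, inducing luciferase. Cells exposed 18 hr at 37 degrees C to up to 46 microM compound; %Activity from corrected signal, concentration-response curves classified by r2, magnitude and efficacy.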
TSG101-PTAP inh: blocks PTAP binding to human TSG101, validation. Potency, µM (series often up to 115 µM), usual class: inhibitors. AID 1347069. Q99816. 44,000 tested, under 10 active. Fluorescence polarization, FITC-PTAP peptide/Tsg101, 20 min; further: potency means the concentration at half of the fitted maximal effect; 0% is about no effect
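Compounds pinned into 10 uM Tsg101 binding domain, then 50 nM FITC-PTAP peptide added in pH 7.5 HEPES buffer; FP read after 20 min, room temperature. Total S+P intensity flags fluorescent compounds; active cut-off <25 µM, efficacy <60%.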
GALK inh: inhibitors of human galactokinase (GALK); Potency, µM (doses to about 57.5 µM), for inactives: top-dose activity, negative = inhibition, actives largely listed as inhibitors; 44,000 tested, under 10 active; P51570; recombinant GALK, Kinase-Glo ATP luminescence, 1 h;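 further: plate controls were full GALK reaction for no effect and reaction lacking GALK for full effect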
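Luminescent ATP-depletion readout (Kinase-Glo Plus, 10 min) after 1 h RT reaction of 5 nM GALK, 35 uM ATP, 100 uM galactose, pH 8.0 HEPES buffer. Decreased kinase activity scored as inhibition.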
GALC G270D up: enhancers of human galactocerebrosidase G270D mutant activity in cells | P54803 | 145M-Twi-hGALC-G270D cells (Twitcher mouse brain line with human GALC G270D), HMU-beta-Gal fluorescence, 48 h | 0.1% of 45,000 active | Potency, µM (highest dose often 57.5 µM), hits mostly activators | AID 1159614; further: potency means the concentration at half of the fitted maximal effect; 0% is about no effect; nearly all actives have a fitted effect of over 65% in size
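Fluorescence readout: HMU-β-gal cleavage by mutant GALC (0.1 mM final, citrate/phosphate pH 5.2 with 1 mg/mL taurocholate), stopped with carbonate/bicarbonate plus Triton X-100. Cells: murine Twitcher 145M-Twi expressing human G270D GALC; qHTS for activators.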
* = called active by the depositor; i = inactive; . = no result shown; ! = a repeat was not active; [ ] = another dose, or the depositor's remark. Compounds with a hit are over-represented: about 3.6% of the library has one in this group of screens. Unless noted, the call rests on the fitted dose curve; in most records, active means well fitted curve in the direction sought with a large enough effect; inconclusive means small, poorly fitted or top-dose-only effect, or another doubt; inactive means no such curve, though single readings can be large; an effect the other way counts as inactive or inconclusive.

SMILES	GPR32 ag	NTMT1 inhibitor	B2AR arrestin ag	TSG101-PTAP inh	GALK inh	GALC G270D up
Cc1cccc(/C=C(\C#N)c2nc3ccccc3c(=O)[nH]2)c1	0.2	15.6%	i	i	1.7%	i
Cc1cc(C)cc(NC(=O)c2cccc(C(=O)Nc3cc(C)cc(C)c3)c2)c1	-1.0	.	i	i	-4.5%	.
CC(=O)C1=C(c2ccc(Cl)c(Cl)c2)N(C(C)=O)n2cnnc2S1	2.4	56.2µM*	i	i	-2.3%	i
COc1ccccc1Nc1nn2c(=O)c3ccc(C(=O)NC4CCCCC4)cc3nc2s1	13.3	16.5%	i	i	-0.6%	i
Cc1ccc(-c2ccc(=O)n(CC(=O)NCCC3CC3)n2)cc1	.	13.7%	.	.	.	.
CC[C@@H]1C(=O)N(C)c2cnc(Nc3ccc(C(=O)NC4CCC(N5CCN(CC6CC6)CC5)CC4)cc3OC)nc2N1C(C)C (stereo partly drawn)	.	25.1µM*!	.	.	.	.
CC1CCCC(O)CCC/C=C/c2cc(OS(=O)(=O)O)cc(O)c2C(=O)O1 (stereo not drawn)	.	12.6µM*	.	.	.	.
Fc1ccc(-c2nc(-c3ccncc3)nc3ccccc23)cc1F	.	6.5%	.	.	.	.
O=C(O)c1ccc(-n2cccc2/C=C2\SC(=O)N(Cc3ccc(F)cc3)C2=O)cc1	.	79.4µM*	.	.	.	.
Cc1sc(NC(=O)Cc2ccc3c(c2)OCO3)nc1-c1ccc2c(c1)CCN2C(=O)c1ccccc1	.	-1.1%	.	.	.	.
O=C(Nc1cccc(Nc2cc(Nc3cccc(C(F)(F)F)c3)ncn2)c1)C1CC1	.	10µM*	.	.	.	.
Cc1nc2ccccc2c(=O)n1-c1ccc(NC(=O)c2ccccc2[N+](=O)[O-])cc1	67.9*	14.0%	i	i	1.8%	i
Cc1nc(-c2ccc(S(=O)(=O)Nc3cc(Cl)ccc3C)cc2)co1	82.3*	-5.9%	i	i	-8.6%	i
COc1cc(C2NC(=O)c3c(sc4c3CCN(C)C4)N2)cc(Br)c1OC(=O)c1ccc(C)cc1 (stereo not drawn)	37.2	-23.0%	i	i	0.0%	22.4µM*
N#Cc1c[nH]c2c(C(=O)N3CCN(CCc4ccc(F)cc4)CC3)cccc12	.	21.2%[57.5 µM]	.	.	.	.
CCOc1ccccc1Nc1nc2ccccc2nc1NS(=O)(=O)c1ccc(Cl)cc1	67.1*	-16.7%	i	i	-0.2%	i
COc1ccc(C(=O)Nc2ccccc2)cc1S(=O)(=O)Nc1ccc(Br)cc1	89.9*	-0.8%	i	i	0.0%	i
O=C(O)c1cccc(-n2cccc2)c1	.	12.9%	.	.	.	.
NC1(c2ccc(NC(=O)c3ccnc(-c4cc(C(=O)O)ccn4)c3)cc2)CC1	.	1.9%[57.5 µM]	.	.	.	.
COc1cccc(CCC(=O)NCCc2nc3ccccc3n2CCOc2ccc(C)cc2)c1	.	6.9%	.	.	.	.
Cc1cc(C)c(Nc2nn3c(=O)c4cc5c(cc4nc3s2)OCO5)c(C)c1	6.2	44.7µM*	i	i	-6.0%	i
Cc1nc2ccc(Oc3ccc(F)cc3)cc2c(=O)n1C[C@H]1CCCN(C(C)C)C1	.	-6.8%[57.5 µM]	.	.	.	.
FC(F)(F)c1ccccc1-c1nc(NCc2ccc(-c3ccc4c(c3)OCCO4)cc2)c2ccccc2n1	.	11.9%	.	.	.	.
Cc1ccc(C)c(NC(=O)Cn2c(=O)oc3cc(S(=O)(=O)NCc4ccccc4)ccc32)c1	71.9*	10.5%	i	i	-12.7%	i

Screening results deposited in PubChem by National Center for Advancing Translational Sciences (NCATS).
